For some assays here: Entries with a potency or affinity are not part of this list.
What was measured:
Design in all cases: scale not given: direction of the effect not stated beside the values
[1] = biological target: Protein translocase subunit SecA (Escherichia coli (strain K12)) (UniProt P10408); test: Assay to Identify E. coli SecA ATPase Inhibitors; type: functional; settings: 30 µM
[2] = biological target: T1, Ubiquitin-activating enzyme e1, putative (Leishmania donovani (strain BPK282A1)) (UniProt E9BSI1); test: Leishmania donovani Ubiquitin Activating Enzyme (LdE1); type: functional; settings: 30 µM
T1 sequence (whole entry): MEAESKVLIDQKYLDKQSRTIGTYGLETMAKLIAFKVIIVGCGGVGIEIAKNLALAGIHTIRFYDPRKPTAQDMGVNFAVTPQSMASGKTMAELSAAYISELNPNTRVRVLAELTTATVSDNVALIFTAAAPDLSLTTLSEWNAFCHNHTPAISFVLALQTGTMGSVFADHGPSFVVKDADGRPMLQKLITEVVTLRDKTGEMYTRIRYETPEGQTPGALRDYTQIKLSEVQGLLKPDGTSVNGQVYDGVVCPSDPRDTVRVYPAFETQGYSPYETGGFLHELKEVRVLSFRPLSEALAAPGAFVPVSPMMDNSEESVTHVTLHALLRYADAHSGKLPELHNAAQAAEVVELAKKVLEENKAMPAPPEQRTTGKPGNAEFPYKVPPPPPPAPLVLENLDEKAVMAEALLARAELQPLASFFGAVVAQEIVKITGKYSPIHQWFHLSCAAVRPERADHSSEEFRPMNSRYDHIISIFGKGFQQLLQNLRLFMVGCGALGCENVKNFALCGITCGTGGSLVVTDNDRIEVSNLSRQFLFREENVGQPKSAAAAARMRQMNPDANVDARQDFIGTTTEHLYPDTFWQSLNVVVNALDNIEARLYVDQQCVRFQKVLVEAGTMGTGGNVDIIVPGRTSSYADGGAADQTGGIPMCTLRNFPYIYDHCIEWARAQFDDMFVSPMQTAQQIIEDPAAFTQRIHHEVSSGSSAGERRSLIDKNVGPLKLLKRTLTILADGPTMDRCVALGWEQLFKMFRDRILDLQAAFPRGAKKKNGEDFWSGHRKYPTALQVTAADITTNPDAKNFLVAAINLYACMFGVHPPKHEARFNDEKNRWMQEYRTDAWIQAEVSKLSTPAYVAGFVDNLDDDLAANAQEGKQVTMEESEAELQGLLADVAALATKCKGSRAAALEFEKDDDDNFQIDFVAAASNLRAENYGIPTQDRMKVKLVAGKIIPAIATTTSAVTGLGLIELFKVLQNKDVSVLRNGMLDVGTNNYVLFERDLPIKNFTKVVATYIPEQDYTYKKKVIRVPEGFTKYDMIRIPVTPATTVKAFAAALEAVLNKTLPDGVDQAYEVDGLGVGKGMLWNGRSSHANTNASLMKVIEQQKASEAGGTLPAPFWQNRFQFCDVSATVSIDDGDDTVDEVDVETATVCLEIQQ

[3] = biological target: AMP-activated protein kinase, AMPK (Homo sapiens) (UniProt P54646+O43741+P54619+Q9UGJ0+Q9Y478+Q13131+Q9UGI9); test: AMP-dependent Kinase enzyme assay. An in vitro enzyme assay that detects ADP turnover that is directly proportional to AMPK activity. This uses naive AMPK that is activated during the assay with MK-8722; type: functional; settings: 30 µM
[4] = biological target: Sialic acid-binding Ig-like lectin 9 (Homo sapiens) (UniProt Q9Y336); test: Hs-Siglec9 ALPHAscreen SOP 20170721; settings: 10 µM
Sialic acid-binding Ig-like lectin 9 (Homo sapiens), sequence (Q9Y336 whole entry): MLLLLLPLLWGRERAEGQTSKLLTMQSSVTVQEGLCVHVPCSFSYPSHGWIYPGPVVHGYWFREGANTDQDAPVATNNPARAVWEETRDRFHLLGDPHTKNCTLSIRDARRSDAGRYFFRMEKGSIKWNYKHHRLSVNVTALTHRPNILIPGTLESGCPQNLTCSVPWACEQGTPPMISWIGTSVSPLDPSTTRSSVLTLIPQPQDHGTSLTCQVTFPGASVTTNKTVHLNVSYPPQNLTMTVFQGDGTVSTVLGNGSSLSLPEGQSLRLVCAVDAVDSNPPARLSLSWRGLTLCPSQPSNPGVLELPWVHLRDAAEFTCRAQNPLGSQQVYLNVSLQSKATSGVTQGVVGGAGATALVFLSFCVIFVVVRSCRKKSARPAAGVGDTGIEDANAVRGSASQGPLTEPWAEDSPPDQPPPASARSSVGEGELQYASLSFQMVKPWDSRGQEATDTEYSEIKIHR

Trypanosoma cruzi = test: Trypanosoma cruzi phosphomannomutase and mannose-1-phosphate guanylyltransferase assay; type: functional; settings: 10 µM
[5] = biological target: T2, Arginase-2, mitochondrial (Homo sapiens) (UniProt P78540); test: in vitro enzyme assay to detect the production of urea directly proportional to the activity of Arginase II; type: functional; settings: 33.3 µM; further: in the data most compounds retested in dose-response had high values
T2 sequence (whole entry): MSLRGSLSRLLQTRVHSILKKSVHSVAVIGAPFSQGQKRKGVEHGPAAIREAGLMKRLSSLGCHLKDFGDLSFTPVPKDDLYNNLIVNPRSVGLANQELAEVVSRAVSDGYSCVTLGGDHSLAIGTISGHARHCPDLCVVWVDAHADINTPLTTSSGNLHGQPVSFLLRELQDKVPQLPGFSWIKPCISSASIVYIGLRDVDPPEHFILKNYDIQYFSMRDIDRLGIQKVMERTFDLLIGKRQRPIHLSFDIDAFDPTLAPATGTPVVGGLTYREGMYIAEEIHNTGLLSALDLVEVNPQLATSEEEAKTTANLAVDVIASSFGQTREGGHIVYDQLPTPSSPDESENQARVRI

[6] = biological target: T3, Proteasome subunit beta (Trypanosoma cruzi) (UniProt O96673); test: Trypanosoma cruzi proteasome chymotrypsin-like activity (TcProtChymo) assay.; further: in the data most compounds retested in dose-response had high values; type: functional; settings: 9.37 µM
T3 sequence (whole entry): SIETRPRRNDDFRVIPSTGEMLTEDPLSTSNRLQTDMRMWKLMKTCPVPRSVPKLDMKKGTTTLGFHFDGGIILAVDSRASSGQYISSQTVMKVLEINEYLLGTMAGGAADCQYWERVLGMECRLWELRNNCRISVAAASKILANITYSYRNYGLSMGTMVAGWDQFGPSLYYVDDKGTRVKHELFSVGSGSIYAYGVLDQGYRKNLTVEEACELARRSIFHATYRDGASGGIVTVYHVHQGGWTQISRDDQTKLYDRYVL

Homo sapiens = species: Homo sapiens; test: To identify inhibition of the IFN signalling (Jak-Stat) pathway via expression of an eGFP reporter gene under the control of an IFN-stimulated response element (ISRE) containing MxA promoter.; type: functional; settings: 30 µM
[7] = biological target: T4, Tyrosyl-tRNA synthetase, putative (Trypanosoma cruzi (strain CL Brener)) (UniProt Q4DSP6); test: Trypanosoma cruzi tyrosyl tRNA synthetase (TcYRS) _High Tyrosine SOP; type: functional; settings: 30 µM; further: in the data most compounds retested in dose-response had high values
T4 sequence (whole entry): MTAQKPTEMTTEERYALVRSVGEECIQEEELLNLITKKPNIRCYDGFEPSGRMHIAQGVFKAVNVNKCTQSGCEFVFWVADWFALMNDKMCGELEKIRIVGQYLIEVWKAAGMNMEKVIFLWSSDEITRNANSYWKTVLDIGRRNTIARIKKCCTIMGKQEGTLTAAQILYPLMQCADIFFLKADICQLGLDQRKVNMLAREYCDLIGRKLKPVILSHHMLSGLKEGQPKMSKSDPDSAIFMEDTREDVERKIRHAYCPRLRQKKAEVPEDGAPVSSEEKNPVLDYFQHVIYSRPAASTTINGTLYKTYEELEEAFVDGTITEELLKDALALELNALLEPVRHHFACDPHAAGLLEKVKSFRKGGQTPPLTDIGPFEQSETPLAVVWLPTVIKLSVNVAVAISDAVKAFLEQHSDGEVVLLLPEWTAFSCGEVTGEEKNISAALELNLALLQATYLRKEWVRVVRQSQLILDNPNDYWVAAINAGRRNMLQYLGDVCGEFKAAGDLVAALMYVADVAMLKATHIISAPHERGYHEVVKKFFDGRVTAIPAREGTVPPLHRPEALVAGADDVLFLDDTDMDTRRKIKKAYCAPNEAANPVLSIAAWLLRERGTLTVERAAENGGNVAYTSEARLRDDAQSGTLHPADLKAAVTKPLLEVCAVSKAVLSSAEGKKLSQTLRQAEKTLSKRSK

[8] = biological target: T4, Tyrosyl-tRNA synthetase, putative (Trypanosoma cruzi (strain CL Brener)); test: Trypanosoma cruzi tyrosyl tRNA synthetase (TcYRS) SOP; type: functional; settings: 30 µM
[9] = biological target: Chromo domain-containing protein 1 (Saccharomyces cerevisiae (strain ATCC 204508 / S288c) (Baker's yeast)) (UniProt P32657); test: ScCHD-1 Enzyme Inhibition Assay; type: functional; settings: 30 µM; further: in the data most compounds retested in dose-response had high values
Chromo domain-containing protein 1 (Saccharomyces cerevisiae (strain ATCC 204508 / S288c) (Baker's yeast)), sequence (P32657 whole entry, the tested form may be a part): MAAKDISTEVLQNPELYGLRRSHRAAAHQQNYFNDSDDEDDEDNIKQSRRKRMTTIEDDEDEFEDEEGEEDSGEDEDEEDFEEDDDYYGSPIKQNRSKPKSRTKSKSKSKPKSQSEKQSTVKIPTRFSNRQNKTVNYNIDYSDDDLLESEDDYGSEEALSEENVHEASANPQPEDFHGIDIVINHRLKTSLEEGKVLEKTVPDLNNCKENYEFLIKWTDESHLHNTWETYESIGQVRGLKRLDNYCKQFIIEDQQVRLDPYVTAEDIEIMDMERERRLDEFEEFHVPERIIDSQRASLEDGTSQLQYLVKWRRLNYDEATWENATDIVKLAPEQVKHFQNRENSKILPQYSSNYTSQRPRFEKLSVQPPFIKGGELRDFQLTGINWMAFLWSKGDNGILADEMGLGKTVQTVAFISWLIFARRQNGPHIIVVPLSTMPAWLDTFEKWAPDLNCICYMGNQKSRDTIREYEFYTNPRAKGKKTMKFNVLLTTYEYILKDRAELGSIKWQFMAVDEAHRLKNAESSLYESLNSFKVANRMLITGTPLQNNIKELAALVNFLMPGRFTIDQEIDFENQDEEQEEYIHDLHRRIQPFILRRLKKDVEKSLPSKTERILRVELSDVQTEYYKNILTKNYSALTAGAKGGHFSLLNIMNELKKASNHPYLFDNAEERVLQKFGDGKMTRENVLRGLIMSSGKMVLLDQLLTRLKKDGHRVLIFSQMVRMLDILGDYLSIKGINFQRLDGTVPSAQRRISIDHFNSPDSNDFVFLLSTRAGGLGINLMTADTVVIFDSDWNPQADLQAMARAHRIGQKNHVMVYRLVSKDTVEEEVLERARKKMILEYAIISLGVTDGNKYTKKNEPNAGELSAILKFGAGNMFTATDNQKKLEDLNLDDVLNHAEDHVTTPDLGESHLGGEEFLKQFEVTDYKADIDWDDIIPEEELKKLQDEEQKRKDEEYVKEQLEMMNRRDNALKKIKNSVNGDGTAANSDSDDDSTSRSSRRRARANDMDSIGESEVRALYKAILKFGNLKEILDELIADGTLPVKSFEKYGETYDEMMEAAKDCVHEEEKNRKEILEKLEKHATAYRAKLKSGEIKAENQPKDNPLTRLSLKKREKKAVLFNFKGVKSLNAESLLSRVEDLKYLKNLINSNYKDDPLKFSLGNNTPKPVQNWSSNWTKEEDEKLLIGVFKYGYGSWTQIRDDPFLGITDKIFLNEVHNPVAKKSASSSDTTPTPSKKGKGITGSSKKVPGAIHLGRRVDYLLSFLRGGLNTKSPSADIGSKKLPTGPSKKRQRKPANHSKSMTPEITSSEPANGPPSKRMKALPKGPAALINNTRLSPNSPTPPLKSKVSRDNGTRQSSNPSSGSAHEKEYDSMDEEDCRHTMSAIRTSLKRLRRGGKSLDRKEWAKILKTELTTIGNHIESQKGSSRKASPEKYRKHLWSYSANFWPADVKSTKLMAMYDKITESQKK

Protein translocase subunit SecA (Escherichia coli (strain K12)), sequence (P10408 whole entry): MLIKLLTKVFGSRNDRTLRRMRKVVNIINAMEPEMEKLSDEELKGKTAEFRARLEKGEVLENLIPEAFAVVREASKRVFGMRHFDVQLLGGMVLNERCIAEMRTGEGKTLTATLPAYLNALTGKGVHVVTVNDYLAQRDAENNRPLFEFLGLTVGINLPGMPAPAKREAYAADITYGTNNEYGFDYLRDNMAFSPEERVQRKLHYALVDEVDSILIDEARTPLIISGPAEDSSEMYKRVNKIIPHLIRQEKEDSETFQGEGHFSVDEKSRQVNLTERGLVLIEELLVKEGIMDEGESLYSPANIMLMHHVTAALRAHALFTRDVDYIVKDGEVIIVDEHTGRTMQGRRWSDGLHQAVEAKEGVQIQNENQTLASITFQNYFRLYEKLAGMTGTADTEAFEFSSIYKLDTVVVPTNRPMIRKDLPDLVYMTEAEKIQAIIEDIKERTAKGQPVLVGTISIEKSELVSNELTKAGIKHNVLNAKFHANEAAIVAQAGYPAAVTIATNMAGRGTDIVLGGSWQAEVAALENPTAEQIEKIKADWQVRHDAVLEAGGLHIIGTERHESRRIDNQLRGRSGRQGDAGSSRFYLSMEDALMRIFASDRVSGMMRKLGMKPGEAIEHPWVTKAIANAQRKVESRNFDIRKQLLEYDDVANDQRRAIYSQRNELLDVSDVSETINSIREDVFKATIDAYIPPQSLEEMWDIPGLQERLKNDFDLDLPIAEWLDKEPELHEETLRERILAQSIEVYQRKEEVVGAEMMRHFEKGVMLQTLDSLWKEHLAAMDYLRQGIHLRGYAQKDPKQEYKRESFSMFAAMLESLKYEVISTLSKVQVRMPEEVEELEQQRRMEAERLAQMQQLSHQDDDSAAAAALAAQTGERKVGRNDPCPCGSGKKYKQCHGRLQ

SMILES | Percent Effect [1] | Percent Effect [2] | Percent Effect [3] | Percent Effect [4] | Percent Effect (Trypanosoma cruzi) | Percent Effect [5] | Percent Effect [6] | Percent Effect (Homo sapiens) | Percent Effect [7] | Percent Effect [8] | Percent Effect [9]
CC(C)C1CN(c2ncccn2)CCC(=O)N1Cc1ccc(F)cc1 (stereo not given) | -4.22% | 6.94% | -1.8% | -3.12% | -0.291% | 4.86% | 7.54% | 8.83% | 7.37% | 12.8% | -3.01%
Cc1cccc(-n2cc(C(=O)N3CCCC(n4ccnc4)C3)nn2)c1 (stereo not given) | -3.01% | 15.6% | 7.1% | -13.5% | -5.58% | -3.16% | 14.6% | 21.7% | 1.91% | 11.8% | -17.4%
CCc1cnc(CN(C)C2CCN(CCc3ccccn3)C2)o1 (stereo not given) | 3.36% | 9.72% | -16% | 1.45% | -3.21% | 3.97% | 25.6% | 0.763% | 10.5% | 5.13% | 107%
COC(=O)c1ccc(N2CCN(C(=O)c3cc(C)on3)C(C)C2)cc1 (stereo not given) | -1.64% | 12.7% | 13.9% | 10.2% | -3.87% | 0.76% | 9.42% | 7.47% | -2.46% | 3.8% | -6.13%
CCN(CC)C(=O)c1ccc(-c2ccsc2)nc1C | -1.54% | 6.94% | 5.62% | -7.86% | -4.37% | -0.442% | 25.3% | -1.98% | 4.21% | 5.13% | -1.47%
O=C(NCC1CC1)[C@@H]1CCO[C@@H]2CCN(Cc3ccco3)C[C@H]21 | -1.9% | -2.67% | 1.99% | -4.47% | -2.9% | -55.7% | -1.2% | 5.41% | -3.12% | -10% | -0.123%
Cc1ccc(C#N)c(N2CCC(c3nccn3Cc3cscn3)CC2)n1 | -1.6% | 10.7% | -4.04% | 15.7% | 5.75% | 9.38% | 13.2% | 3.33% | 4.92% | 16.1% | -7.28%
Cc1ccoc1C(=O)N1CCO[C@H]2[C@H](OCC3CCOCC3)CC[C@@H]21 | -3.5% | 5.33% | -1.93% | 2.92% | 5.02% | -48.9% | -0.513% | -9.79% | 2.08% | -5% | -3.9%
O=C(NCC(O)c1ccc(F)c(F)c1)c1cccnc1O (stereo not given) | -0.608% | 13.7% | 1.02% | 2.28% | -0.198% | -4.39% | 24.9% | 3.44% | 10.4% | 21% | -4.53%
O=C(c1cnco1)N1C[C@@H]2CC[C@H](Oc3cccc(F)c3)[C@@H]2C1 | -9.68% | 12.2% | 2.91% | 6.76% | 0.988% | -4.41% | 10.9% | 9.56% | 3.23% | 11.7% | -8.63%
